RAD52 inh – RAD52 DNA annealing inhibitors, primary screen, biochemical, FRET, single point, set 2; inhibition, % at 18.7 µM; recombinant RAD52 DNA annealing, FRET fluorescence; AID 651710, 2012; DNA repair protein RAD52 homolog (Homo sapiens), P43351; hit rate 0.46% among 360,000;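 active = every replicate showing at least 50% inhibition; inconclusive = mean inhibition at least 50% but not in every replicate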
FID counter – compounds displacing fluorescent DNA intercalator, primary screen, artefact control for HCV NS3 helicase inhibitor project, biochemical, FID fluorescence. DNA fluorescent intercalator displacement. inhibition, % at 7.9 µM. hit rate 0.17% among 290,000; in the data active = inhibition above about 37%;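 also: 0% = vehicle and 100% = reference compound; higher means more ethidium bromide displaced from hairpin DNA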
RAD54 inh – inhibitors of human RAD54 branch migration, primary screen, biochemical, fluorescence, single point; hit rate 0.14% among 360,000; inhibition, % at 10.4 µM; RAD54 Holliday junction branch migration, FAM/BHQ fluorescence; DNA repair and recombination protein RAD54-like (Homo sapiens), Q92698;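 active = mean normalized replicate activity at least 40 and at least half of replicates scoring 40 or more; inconclusive = only one of the two criteria met; inactive = mean below 40 and under half of replicates reaching 40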;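 also: 0% = median of neutral control wells and 100% = median of positive control wells; inhibitors cause a drop in the FAM fluorescence signal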
UBC13 inh – UBC13 polyubiquitin chain formation inhibitors, primary screen, biochemical, TR-FRET, uHTS; hit rate 0.47% among 330,000; Ubiquitin-conjugating enzyme E2 N (Homo sapiens), P61088; inhibition, % at 20 µM; in the data active = inhibition above about 45%, passing the limit was not always enough; inconclusive = no clear call, values can overlap the other calls
MIN6 prolif – inducers of MIN6 beta-cell proliferation, primary screen, ATP luminescence, uHTS; MIN6 cells proliferation, ATPlite luminescence, 48 h; cells starved in 0.2% serum; 100% = growth in 10% serum; proliferation, % at 10 µM; hit rate 0.29% among 330,000; AID 2380, 2010;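 active = compounds whose signal lies at least 3.5 SD above the mean of all wells on their plate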;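 also: 0% = DMSO-treated cells in low-serum medium and 100% = 10% serum control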
PREPL inhibitor – PREPL enzyme inhibitors, primary screen, biochemical, fluorescence polarization | hit rate 0.68% among 320,000 | recombinant PREPL, fluorescence polarization activity-based probe | Prolyl endopeptidase-like (Homo sapiens), Q4J6C6 | inhibition, % at 5.96 µM; in the data active = inhibition above about 43%;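 also: 0% = enzyme with DMSO and 100% = wells lacking enzyme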
Target sequence (Q4J6C6 whole entry, looked up): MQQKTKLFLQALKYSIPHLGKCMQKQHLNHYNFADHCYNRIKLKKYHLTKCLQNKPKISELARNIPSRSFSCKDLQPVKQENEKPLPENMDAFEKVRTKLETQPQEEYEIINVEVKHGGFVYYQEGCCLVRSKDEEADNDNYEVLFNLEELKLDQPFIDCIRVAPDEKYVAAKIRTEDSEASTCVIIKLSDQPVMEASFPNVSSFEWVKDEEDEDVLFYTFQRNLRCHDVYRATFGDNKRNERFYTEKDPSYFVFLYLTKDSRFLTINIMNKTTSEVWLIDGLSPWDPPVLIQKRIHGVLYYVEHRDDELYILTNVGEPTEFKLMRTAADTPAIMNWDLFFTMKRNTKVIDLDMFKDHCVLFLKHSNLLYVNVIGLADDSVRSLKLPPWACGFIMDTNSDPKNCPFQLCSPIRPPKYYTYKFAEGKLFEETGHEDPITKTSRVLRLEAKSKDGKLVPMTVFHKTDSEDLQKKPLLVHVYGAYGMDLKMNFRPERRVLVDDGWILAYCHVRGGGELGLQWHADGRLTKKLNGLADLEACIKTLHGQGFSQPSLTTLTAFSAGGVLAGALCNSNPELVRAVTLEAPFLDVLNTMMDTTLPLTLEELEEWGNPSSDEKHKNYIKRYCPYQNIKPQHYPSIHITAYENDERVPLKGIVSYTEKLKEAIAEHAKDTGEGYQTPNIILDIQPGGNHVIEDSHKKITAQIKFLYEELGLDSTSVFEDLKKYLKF
DNA binding – DNA binding of candidate compounds, dose response, artefact control for RAD54 inhibitor project, biochemical, fluorescence polarization, cherry-pick; hit rate 8% among 460; shares compounds with RAD54 inh; Acridine orange-DNA displacement, 20 min; AC50, µM (series often up to 35 µM), without a hit: at the highest dose activity change, negative = DNA binding;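 active = signal drop giving an AC50 within twice the top valid tested concentration of each sample, actives reach about 35 µM in these data; inactive = activity opposite to expected, plus the rest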;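 also: polarization loss reports compound binding to salmon sperm DNA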
DNA binder FP – DNA-binding compounds via dye displacement, dose response, artefact control for RAD52 inhibitor project, biochemical, fluorescence polarization, cherry-pick; Salmon sperm DNA/acridine orange FP displacement; AC50, µM; hit rate 8% among 1,000; shares compounds with RAD52 inh;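 active = fitted half-maximal concentration for signal loss at or below twice the highest dose tested, in every separate run, actives reach about 64 µM in these data; inconclusive = runs disagree, or flat partial signal loss, or poor fit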
* marks the source's active call; other numbers are inactive results; i = inactive; ? = inconclusive; nt = no result given. The list is not random: actives were taken first. Their share in the collection is about 1.3%.

SMILES | RAD52 inh | FID counter | RAD54 inh | UBC13 inh | MIN6 prolif | PREPL inhibitor | DNA binding | DNA binder FP
COc1ccc(-c2oc3ncnc(NCCCN(C)C)c3c2-c2ccc(OC)cc2)cc1 | 85* | 19 | 75* | 10 | -4 | 43 | 17% | i
CCOC(=O)c1cnc2c(C)cc(C)cc2c1NCCCN1CCOCC1 | 68* | 71* | 93* | 4 | 1 | nt | -22% | i
CCCNC(=O)N1CC2(CCN(Cc3ccccn3)CC2)c2c(n(C)c3cc(OC)ccc23)[C@H]1CO | 7 | nt | nt | nt | nt | nt | nt | nt
C[C@H]1CN([C@@H](C)CO)C(=O)Cc2cc(NC(=O)Nc3ccc(F)cc3)ccc2O[C@@H]1CN(C)C(=O)Nc1cccc2ccccc12 | -27 | nt | -7 | nt | nt | nt | nt | nt
COc1cccc(S(=O)(=O)N[C@H]2CC[C@@H](CC(=O)NC3CCC3)O[C@@H]2CO)c1 | 16 | nt | -3 | nt | nt | nt | nt | nt
NC(=O)CN1CCN(CCN2C(=O)c3cccc4cccc(c34)C2=O)CC1 | 47 | 17 | 58* | -8 | -1 | 3 | -2% | i
C#CCOCCOCCOCCNc1nc(N2CCOCC2)nc(N2CCN(C(=O)CCCCCCCCCCNC(=O)[C@@H](CCSC)n3cc(CCO)nn3)CC2)n1 | -1 | nt | -18 | 1 | -3 | 5 | nt | nt
CCCN1CCN(C(=S)Nc2ccc3nc(N4CCN(CC)CC4)cc(C)c3c2)CC1 | 89* | 50* | 62* | -9 | -6 | 13 | 3% | i
C[C@H]1CN([C@@H](C)CO)C(=O)Cc2cc(NC(=O)Nc3ccc4c(c3)OCO4)ccc2O[C@@H]1CN(C)CC1CCCCC1 | 9 | nt | -5 | nt | nt | nt | nt | nt
COc1ccc2c3c(n(C)c2c1)[C@H](CO)N(C(=O)Nc1ccc(F)cc1)CC31CN(Cc2cccnc2)C1 | 2 | nt | nt | nt | nt | nt | nt | nt
c1c[nH]c(CN2CCN(Cc3ncc[nH]3)CC2)n1 | 56* | nt | ? | nt | nt | nt | -11% | i
CC(C)C[C@H]1CNC(=S)N1C[C@H]1CCCN1C[C@H](CC(C)C)N1C[C@H](Cc2ccccc2)N(CCc2ccccc2)C1=S | -23 | nt | 0 | nt | nt | nt | nt | nt
CC(=O)c1c(C)[nH]c(C(=O)OCc2nnc(-c3ccc([N+](=O)[O-])cc3)o2)c1C | -12 | nt | 1 | -8 | 4 | 8 | nt | nt
CC(=O)Nc1cc(-c2cccc(C(=O)NCCN(C)C)c2)cn2c(-c3ccc(S(C)(=O)=O)cc3)cnc12 | 92* | nt | 56* | nt | nt | nt | -17% | i
C[C@H](CO)N1C[C@H](C)[C@H](CN(C)Cc2ccc(Cl)c(Cl)c2)Oc2ccc(NS(=O)(=O)c3ccccc3)cc2C1=O | -2 | nt | -21 | nt | nt | nt | nt | nt
COc1nc(NC(C)(C)C)nc(Oc2ccc(=O)n(C)n2)n1 | -3 | 2 | -5 | 0 | 3 | 3 | nt | nt
COc1ccc(CCNC(=O)c2cc3c(=O)n4ccccc4nc3n(CCCN3CCOCC3)c2=N)cc1OC | 54* | 46* | ? | -9 | 1 | 19 | 14% | i
Cc1noc(C)c1NC(=O)N[C@H]1C=C[C@H](CC(=O)Nc2ccc(-c3ccccc3)cc2)O[C@H]1CO | -10 | nt | -1 | nt | nt | nt | nt | nt
O=C(NC1CCCCC1)N[C@H]1C=C[C@@H](CC(=O)N2CCOCC2)O[C@H]1CO | 21 | nt | 1 | nt | nt | nt | nt | nt
COc1ccc2oc3cc(NCCN(C)C)ccc3c(=O)c2c1 | 79* | nt | 86* | nt | nt | nt | 1% | i
C[C@@H]1CN([C@@H](C)CO)C(=O)c2cc(NC(=O)NC3CCCCC3)ccc2O[C@H]1CN(C)Cc1ccc(C(=O)O)cc1 | 13 | nt | 0 | nt | nt | nt | nt | nt
CCN1CCN(c2ccc(Nc3ccnc4ccccc34)cc2)CC1 | 95* | nt | 78* | 15 | -5 | 26 | -12% | i
COc1cc(O)c(C(CC(=O)N2CCCC(C)C2)c2ccc(N(C)C)cc2)c(OC)c1 (stereo not given) | -12 | nt | -4 | -6 | -1 | 20 | nt | nt
CCN1CCN(c2cc(C)c3cc(NC(=S)N4CCC5(CC4)OCCO5)ccc3n2)CC1 | 56* | 17 | ? | -3 | -2 | 14 | -12% | i
Cc1ccccc1S(=O)(=O)N1CCCCN2[C@H](CO)[C@H](c3ccc(-c4ccccc4)cc3)[C@@H]2C1 | 28 | nt | 3 | nt | nt | nt | nt | nt
SMILES | RAD52 inh | FID counter | RAD54 inh | UBC13 inh | MIN6 prolif | PREPL inhibitor | DNA binding | DNA binder FP
Cc1cc(C(=O)N2CCN(c3ccc([N+](=O)[O-])cc3)CC2)c(C)o1 | -8 | -12 | -6 | 2 | 3 | 27 | nt | nt
Cc1cccc(-c2cc(N3CCCN(C)CC3)n3nccc3n2)c1 | 103* | nt | ? | nt | nt | nt | -6% | i
CCN(CC)CCCNC(=O)c1ccc2c3n(nc2c1)-c1ccc(Cl)cc1CO3 | 65* | nt | 52* | 7 | -8 | -47 | -4% | i
O=C1c2cccc3cc([N+](=O)[O-])cc(c23)C(=O)N1CCN1CCCC1 | 82* | 72* | 98* | -46 | -5 | nt | 34µM* | 25µM*
CCOC(=O)c1cnc2c(ccc3ccccc32)c1NCCCN(C)C | 96* | 81* | 123* | 23 | -6 | 3 | -18% | ?
CC(=O)Nc1cc(-c2ccc(N3CCN(C)CC3)cc2)cn2c(-c3cccc(C(C)=O)c3)cnc12 | 70* | nt | 79* | nt | nt | nt | -2% | i
C#CCOCCOCCOCCNc1nc(N2CCN(C(=O)[C@H]([C@@H](C)CC)n3cc(CCCN=C(N)N)nn3)CC2)nc(N2CCN(C(=O)[C@H](CCCCN)n3cc(CC(C)O)nn3)CC2)n1 (stereo not given in full) | 23 | nt | -15 | 3 | 4 | 9 | nt | nt
CC(=O)Nc1cc(-c2cccc(C(=O)NCCN(C)C)c2)cn2c(-c3ccccc3)cnc12 | 90* | nt | 64* | nt | nt | nt | 4% | i
CCN1CCN(c2cc(C)c3cc(NC(=O)Cc4ccc(OC)c(OC)c4)ccc3n2)CC1 | 26 | 10 | 29 | 6 | -3 | 14 | nt | nt
Cc1cccn2c(=O)c3cc(C(=O)NCCN4CCOCC4)c(=N)n(CCCN4CCOCC4)c3nc12 | 78* | 79* | 92* | 2 | 0 | 17 | 8% | i
COc1ccc(-c2nc(C(=O)NCCCN3CCOCC3)cc3c2[nH]c2ccccc23)cc1OC | 83* | 28 | 94* | 30 | -5 | 17 | -21% | i
CN1CCCN(c2cc(-c3ccc4ccccc4c3)nc3ccnn23)CC1 | 104* | nt | 64* | nt | nt | nt | -4% | i
Nc1c2ccccc2nc2ccccc12 | 98* | 51* | 121* | -21 | -9 | -1 | 26µM* | 33µM*
O=C(NCCCN1CCCC1)c1cc2c(Cl)nc3ccccc3c2s1 | 63* | 22 | ? | 4 | -6 | -84 | -22% | 42µM*
